Many of the other results were omitted from the sample, so hits are more common in it than they were.
TDP1 cell noCPT = qHTS for Inhibitors of human tyrosyl-DNA phosphodiesterase 1 (TDP1): qHTS in cells in absence of CPT | DT40 Tdp1-/- hTDP1 cells, no CPT, ATP luminescence, 48 h | Potency, µM (series often up to 46.2 µM), without a hit: top-dose activity change, negative = growth inhibition, most hits filed as inhibitors | 15% of 420,000 active; further: potency means the concentration at half of the fitted maximal effect; nearly all actives have a fitted effect of over 55% in size
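Seeded 400 DT40-hTDP1 cells/well (vehicle DMSO, no 20 nM CPT); pinned compounds; ≥48 hr at 37 °C; CellTiter-Glo luminescence as viability measure.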
HT1080-NT tox = kills 2HG-producing HT-1080-NT fibrosarcoma cells | HT-1080-NT fibrosarcoma viability, CellTiter-Glo ATP luminescence, 48 h | Potency, µM (series often up to 46.1 µM), for the others: at the highest dose activity, negative = less viability, hits mostly cytotoxic | 1.6% of 360,000 active | AID 686970;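 further: NT is the 2HG producing partner of a matched IDH1 knockdown line; potency means the concentration at half of the fitted maximal effect; 0% = DMSO-treated cells and -100% = media-only wells without cells; nearly all actives have a fitted effect of over 55% in size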
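Read-out is CellTiter-Glo luminescence after 10 minutes at room temperature, following 48 hours' compound treatment of HT-1080-NT cells (750 cells/well, RPMI, 5% FBS, 37 degrees C).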
HT1080 IDH1KD tx = kills HT-1080 cells with IDH1 knockdown; 2% of 360,000 active; Potency, µM (doses to about 46.1 µM), for inactives: at the top dose activity, negative = toxicity, usual class: cytotoxic; HT-1080 IDH1 knockdown viability, ATP luminescence, 48 h; AID 686971;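 further: potency means the concentration at half of the fitted maximal effect; 0% = DMSO wells and -100% = cell-free medium wells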
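Assay cells: HT-1080 with IDH1 knockdown, 750 per well, RPMI/5% FBS. Exposure: 48 h at 37 °C following 2 h pre-incubation. Read: CellTiter-Glo luminescence; fitted concentration-response, curve class assigned.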
IL1B secr inh = inhibitors of inflammasome signaling (IL-1 beta secretion) | AID 743279 | 4.7% of 360,000 active | activity change, % at 57.5 µM | THP-1 LPS/ATP IL-1B secretion, AlphaLISA, 16 h; hits give low values; in the data active means activity change below about -50%; inconclusive means mostly about -30% to -49%
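THP-1 cells pretreated 1 hr with compounds (up to 57.5 uM final), then stimulated with LPS (250 ng/mL final) plus ATP (1.25 mM final); secreted IL-1B measured by AlphaLISA after 16 hr, decreased signal indicating inhibition.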
12-LOX inh = blocks human arachidonate 12S-lipoxygenase | purified 12hLO, xylenol orange hydroperoxide absorbance | P18054 | Potency, µM (highest dose often 108 µM), for the others: at the top dose activity change, negative = inhibition, usual class: inhibitors | 1.1% of 580,000 active; further: potency means the concentration at half of the fitted maximal effect
Target sequence (P18054 whole entry, looked up): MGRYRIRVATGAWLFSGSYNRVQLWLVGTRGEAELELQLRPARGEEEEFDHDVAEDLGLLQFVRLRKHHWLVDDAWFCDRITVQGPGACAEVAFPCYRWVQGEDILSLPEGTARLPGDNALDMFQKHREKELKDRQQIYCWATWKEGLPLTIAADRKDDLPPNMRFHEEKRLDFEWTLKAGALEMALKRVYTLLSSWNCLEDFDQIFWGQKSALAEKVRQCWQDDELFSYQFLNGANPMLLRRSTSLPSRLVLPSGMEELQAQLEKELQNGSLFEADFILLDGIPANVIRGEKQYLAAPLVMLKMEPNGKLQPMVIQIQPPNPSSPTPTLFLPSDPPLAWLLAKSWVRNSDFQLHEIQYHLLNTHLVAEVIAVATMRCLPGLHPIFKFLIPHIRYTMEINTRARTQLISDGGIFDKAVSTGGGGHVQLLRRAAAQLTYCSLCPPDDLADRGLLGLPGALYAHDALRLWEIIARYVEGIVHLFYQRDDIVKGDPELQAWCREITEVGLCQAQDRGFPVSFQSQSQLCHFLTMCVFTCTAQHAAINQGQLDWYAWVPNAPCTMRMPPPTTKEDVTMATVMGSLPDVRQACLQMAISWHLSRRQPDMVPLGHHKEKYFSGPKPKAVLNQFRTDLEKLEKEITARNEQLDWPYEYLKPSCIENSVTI
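Hydroperoxide product was detected by ferrous iron/xylenol orange as the 573 to 405 nm absorbance ratio. Arachidonic acid at 40 uM (final) was turned over for 30 min at room temperature by 150 nM human 12hLO, pH 7.0 Hepes buffer, after 15 min compound preincubation.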
TDP1 cell CPT = growth inhibition of DT40 Tdp1-/-;hTDP1 cells with camptothecin (screen for TDP1 inhibitors) | chicken DT40 Tdp1-/-;hTDP1 cells + 20 nM CPT, ATP luminescence, 48 h | Potency, µM (titrated, usually from 46.2 µM), inactives show at the top dose activity change, negative = growth inhibition, actives largely listed as inhibitors | 12% of 420,000 active | AID 686979; further: potency means the concentration at half of the fitted maximal effect; nearly all actives have a fitted effect of over 55% in size
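Chicken DT40 Tdp1-/- cells stably complemented with human TDP1 were seeded at 400 cells/well in medium containing 20 nM camptothecin, exposed to pin-transferred compounds, and grown at 37 °C for at least 48 hr. Viability was read as ATP luminescence.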
* marks the source's active call; other numbers are inactive results; ? = inconclusive; . = no result given; ! = not confirmed by another sample; [ ] = another dose, or the depositor's remark. Unless noted, the call rests on the fitted dose curve; in most records, active means well fitted curve in the direction sought with a large enough effect; inconclusive means small, poorly fitted or top-dose-only effect, or another doubt; inactive means no such curve, though single readings can be large; an effect the other way counts as inactive or inconclusive. Unless noted, on the % scale 0 is the no-effect control and ±100 the full control effect.

SMILES | TDP1 cell noCPT | HT1080-NT tox | HT1080 IDH1KD tx | IL1B secr inh | 12-LOX inh | TDP1 cell CPT
O=C(/C=C/c1cccnc1)c1cc(F)ccc1O | 21µM* | 0% | 1% | -7 | -15% | ?
Nc1ccc(/C=C/c2ccc3ncccc3c2)cc1 | ? | 0% | -8% | ? | 0% | ?
COc1ccc(S(=O)(=O)N[C@H]2CC[C@H](CCNC(=O)c3ccccc3F)O[C@@H]2CO)cc1 | -14% | 18% | 12% | -77* | -23% | -26%
Cc1ccc(C2Nc3ccccc3-n3c(-c4ccccc4)c4c(=O)n(C)c(=O)n(C)c4c32)cc1 (stereo unspecified) | ? | . | . | . | -17% | ?
Cn1c(-c2sccc2OCc2ccc(Cl)cc2Cl)n[nH]c1=S | ? | -11% | -10% | 9 | 28µM* | ?
COC(=O)C1=C(C)N(C)C(=O)NC1c1ccccc1 (stereo unspecified) | 5% | 9% | 11% | 16 | 172% | 10%
N#Cc1c(Nc2ccccc2)sc(C(=O)c2ccccc2)c1N | ? | -6% | -20% | -14 | 141% | -2%
Cc1nn(-c2ccccc2)c(Cl)c1/C=C1\SC(=S)N(C)C1=O | ? | 22% | 26% | 3 | -22% | ?
COc1cc2ncnc(NCc3ccccc3C)c2cc1OC | ? | 3% | 8% | -15 | 1% | ?
NC(c1ccccc1)c1csc(NC(=O)Nc2cccc(Cl)c2)n1 (stereo unspecified) | ? | 21µM* | 16µM* | -104* | -22% | ?
NC(=O)C1CCN(Cc2nc3cc(Cl)ccc3c(=O)[nH]2)CC1 | -12% | 21µM* | 18µM* | 23 | 13µM* | -10%
CCCCc1c(O)nc(SCC(=O)N2CCOCC2)n(-c2ccc(C)cc2)c1=O | ? | 0% | 3% | 13 | -17% | -14%
COc1ccc(Cl)cc1C(=O)NNC(=O)C1COc2ccccc2O1 (stereo unspecified) | ? | 5% | 0% | 38 | -4% | ?
Cc1cc(C)cc(N(CC(=O)NCc2ccccc2Cl)S(=O)(=O)c2c(C)noc2C)c1 | 23µM* | . | . | . | 0% | ?
COc1ccccc1C(=O)NCCn1cc(SCC(=O)NCC2CCCO2)c2ccccc21 (stereo unspecified) | ? | 0% | -10% | -24 | -4% | ?
O=c1c[n+]([O-])c2ccccc2n1OCc1c(F)cccc1F | 21µM* | ? | ? | 8 | 0% | 13µM*
CCCNC(=O)C1(C)CCN(C(=O)c2cc(C)nn2C(C)(C)C)C1 (stereo unspecified) | 1% | 20% | 16% | -13 | 2% | 2%
COc1ccc(/C=C/C(=O)c2cc(F)ccc2OC(=O)c2ccc(OC)c(OC)c2)cc1OC | -69% | ? | ? | -29 | -15% | ?
COc1ccc(OC)c(C2N=C(N)Nc3nc4ccccc4n32)c1 (stereo unspecified) | 7% | . | . | . | -5% | -3%
C=CCC[C@@H](Cc1ccc(F)cc1)C(=O)OC[C@H](C)NC(=O)[C@H](CC=C)CC(=O)N(CCO)Cc1ccccc1 | ? | -8% | -1% | ? | 1% | 18µM*
CSc1ccccc1CN1CCC2(CC1)C(C(=O)O)CC(=O)N2C (stereo unspecified) | . | . | . | . | -23% | .
O=C(Nc1cccc(-n2cccn2)c1)C1CCCN(Cc2cc3ccccc3[nH]2)C1 (stereo unspecified) | ? | ? | ? | -60* | -18% | 16µM*
O=C(NCc1ccccc1)C1CCCN(C(=O)NCc2ccccc2)C1 (stereo unspecified) | 4% | 2% | 8% | 2 | 2% | 1.5µM*
Cc1ccc2[nH]c(=O)c(CN(c3cccc(C)c3C)S(=O)(=O)c3ccccc3)cc2c1 | 5.8µM* | 22% | ? | 5 | . | 16µM*
CN1CCC(CNC(=O)c2cc(-c3ccc(F)cc3)cc3ncn(C)c23)CC1=O (stereo unspecified) | . | . | . | . | 9%[176 µM] | .
SMILES | TDP1 cell noCPT | HT1080-NT tox | HT1080 IDH1KD tx | IL1B secr inh | 12-LOX inh | TDP1 cell CPT
O=[S+]([O-])(Nc1ccccc1)c1ccc2c(c1)OCCN(Cc1cscn1)C2 | . | . | . | . | -10%[176 µM] | .
O=[N+]([O-])c1ccc(CSc2ccc(S(=O)(=O)N3CCCCCC3)cn2)cc1 | 16µM* | -14% | -17% | -9 | -2% | 23µM*
CCc1cc(=O)n(CC(=O)Nc2cccc(Br)c2)c(N2CCOCC2)n1 | . | . | . | . | 2% | .
COc1ccc(C(=O)NC(=S)NNC(=O)c2ccc(NC(C)=O)cc2)cc1Br | ? | -9% | -11% | -4 | 13µM* | ?
N#CC1(NC(=O)CSc2cc(C(N)=O)c3ccccc3n2)CCCCCC1 | . | . | . | . | -5% | .
COc1ccc(N2C(=O)CSC23C(=O)N(CC(=O)NCCc2ccccc2)c2ccccc23)cc1 (stereo unspecified) | ? | . | . | . | -5% | 16µM*

Source: PubChem (National Center for Advancing Translational Sciences (NCATS))
